Data on 36 molecules can be found in ChEMBL document CHEMBL1157539, “Thousands of chemical starting points for antimalarial lead identification” (Nature, 2010).

Values joined by “and” are separate entries in the source; they are usually repeats but may differ in a detail not shown here. Equal entries are not always repeated.

The experiment deals with HepG2. Kind of experiment: GSK_TCMDC: Percent inhibition of human HepG2 cell line. Test compounds present at 10uM. In kind it is functional.
In general, Inhibition refers to the change of the read-out against control, counted positive when it falls. Molecule `CC(C)C1c2ccc(O)cc2CC2C(=O)N(C3CCCCC3)C(=O)N21` (stereo unspecified) came in with an Inhibition of 2%. The value for `O=C(Nc1cccc(Cl)c1Cl)Nc1ccnc2ccccc12` was 31%; that for `Clc1ccc(-c2[nH]c3ccccc3c2CN2CCC(N3CCCCC3)CC2)cc1` was 5%; that for `O=C(/C=C/c1ccc(Cl)c(Cl)c1)NCCCCCN1CCC(c2c[nH]c3ccccc23)C(O)C1` (stereo unspecified) was 34% and 12%. `CN(C)c1cccc2c1nc(-c1ccco1)n2CCNCc1ccccc1.O=C(O)C(F)(F)F` gave an Inhibition of 0%. The molecule `Cn1cccc1C(=O)C(=O)Nc1cccc(-c2ccc(-c3nc4cc(C(F)(F)F)ccc4[nH]3)cc2)c1` registered an Inhibition of 62%. With `CCc1ccccc1N1CCN(CCCCNC(=O)c2ccc(NC(=O)c3ccc(Cl)cc3)cc2)CC1`, the Inhibition was found to be 21%.

`COc1ccc(-c2cccc(NC(=O)c3cccc(Cl)c3)c2)cc1CN1CCN(C)CC1.O=C(O)C(F)(F)F` came in with an Inhibition of 27%. Regarding `Clc1ccc(Nc2nc(-c3ccccn3)cs2)nc1`, the Inhibition is given as 36%. In the case of `O=C(NCc1ccccc1)c1nn(CCCN2CCC(N3CCCC3)CC2)cc1-c1ccc(Cl)c(Cl)c1`, the Inhibition is 29%.

`CC(C)CSc1cc(C(=O)Nc2cc(Cl)ccc2O)ccn1` returned an Inhibition of 36%. On to `O=C(NCCc1ccc(Cl)c(Cl)c1)c1ccc(CNC(=O)c2ccc(O)c(-c3ccc(Cl)c(Cl)c3)c2)cc1`, for which the Inhibition stood at 0%. For `CC(C)NCc1ccc(-c2ccc(-c3nc4cc(C(F)(F)F)ccc4[nH]3)cc2)cc1.O=C(O)C(F)(F)F`, the Inhibition turned out to be 16%. `CC[C@H](C)CNC(=O)c1cncc(-c2cccc(CN(C)C3CCN(C)CC3)c2)c1.O=C(O)C(F)(F)F` yielded an Inhibition of 9%. Molecule `CC(=O)N/N=C/[C@H](CCc1ccccc1)NC(=O)[C@H](CC(C)C)NC(=O)c1ccc(F)cc1` displayed an Inhibition of 2%. `N=C(N)c1ccc(Nc2nccc(Nc3nc(-c4ccccc4)cs3)n2)cc1.O=C(O)C(F)(F)F` registered an Inhibition of 13%. In the case of `Cc1cccc2nc(-c3cccc(-c4cccc(NC(=O)c5cnccc5C(F)(F)F)c4)c3)[nH]c12`, the Inhibition is reported as 7%. As to `COc1ccc(CNC2CCN(C)CC2)cc1-c1ccc(S(=O)(=O)NCc2ccccc2)c(F)c1.O=C(O)C(F)(F)F`, the Inhibition is reported as 53%. The molecule `C/C(=C\C(=O)NC1CC1)c1ccccc1OCc1ccccc1` yielded an Inhibition of 3%. `Cc1cc(CNCCCCCCCNCc2ccc(-c3ccccc3)cc2)ccc1O` showed an Inhibition of 49%. On to `COc1cccc(NC(=O)c2cc(C(=O)Nc3cccc(OC)c3)cc([N+](=O)[O-])c2)c1`, for which the Inhibition was found to be 1%.

Take `COc1ccc(-c2cccc(NC(=O)c3ccc(F)cc3)c2)cc1CNC(C)C.O=C(O)C(F)(F)F`: the Inhibition is listed as 32%. Regarding `Cc1cc(N(C)C)nc(Nc2ccc(NC(=O)C3CCCCC3)cc2)n1`, the Inhibition was determined as 3%. In turn, `O=C(/C=C/c1cc([N+](=O)[O-])ccc1Cl)N1CCC(CCN2CCC(c3c[nH]c4ccccc34)CC2)CC1` showed an Inhibition of 25%. With `COc1ccccc1CCNc1nc(C)cc(N[C@@H](CC(C)C)C(=O)Nc2ccccc2)n1.O=C(O)C(F)(F)F`, the Inhibition is recorded as 16%. `CCN(CC)CCN(Cc1ccc(-c2ccc(C(F)(F)F)cc2)cc1)C(=O)Cn1c(CCc2cc(F)cc(F)c2)nc(=O)c2ccccc21.O=C(O)C(O)C(O)C(=O)O` yielded an Inhibition of 30%. With `OC(CNCc1ccccc1)c1cc(OCc2ccccc2)cc(OCc2ccccc2)c1` (stereo unspecified), the Inhibition is 0%. To `CC(=O)Nc1ccc2[nH]cc(C3CCN(CCC4CCN(C(=O)/C=C/c5ccc(Cl)c(Cl)c5)CC4)CC3)c2n1` belongs 16%; to `CO/C(=C\C=C\c1cc2cc(Cl)c(Cl)cc2[nH]1)C(=O)NCCCNC12CC3CC(CC(C3)C1)C2`, 29%. `Cl.FC(F)(F)c1ccccc1OCc1cc(-c2ccncc2)c(COc2ccccc2C(F)(F)F)cc1C1=CCNCC1`: the Inhibition is 31%. Take `CCCO[C@H](C(=O)OC)[C@@H](CC1Cc2ccccc2C1)C(=O)NCCC1=CCCCC1`: the Inhibition is listed as 6%.

Molecule `O=C(Nc1ccc(S(=O)(=O)NCCCN2CCOCC2)cc1)c1cc(-c2ccccc2)[nH]n1` registered an Inhibition of 16%. `CN(C)Cc1cccc(-c2ccc(NC(=O)c3ccc4c(=O)n(C5CCCCC5)cnc4c3)cc2)c1` returned an Inhibition of 92%. In turn, `CC(=O)Nc1ncc(C(=O)Nc2ccc(-c3cccc(-c4nc5cc(F)ccc5[nH]4)c3)cc2)s1` yielded an Inhibition of 47%.

`CC(C)(C)Oc1ccc(C[C@@H]2NC3(C(=O)N(Cc4ccc(Cl)c(Cl)c4)c4ccccc43)C3C(=O)N(c4ccc(Br)cc4)C(=O)C32)cc1` (stereo partly specified) displayed an Inhibition of 1%. `COc1ccc(NC(=O)c2ccc(Br)c(C)c2)cc1N1CCN(Cc2ccccc2)CC1.O=C(O)C(=O)O`: the Inhibition is reported as 0%.
